Pf growth 96h – Primary qHTS for delayed death inhibitors of the malarial parasite plastid, 96 hour incubation. P. falciparum luciferase reporter growth, 96 h. Potency, µM (highest dose often 28.7 µM), actives largely listed as inhibitors. hit rate 6.9% among 320,000. AID 504834, 2011
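Two-generation exposure (96 h) targets delayed-death phenotype. Reporter parasites carrying integrated firefly luciferase, in red cells at 2% hematocrit and 0.05% parasitemia final, kept at 37 C, 5% CO2; luminescence loss indicates inhibition.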
NS1 inh – qHTS Assay for Inhibitors of Influenza NS1 Protein Function. Potency, µM (series often up to 46.1 µM). AID 2326, 2010. hit rate 0.4% among 270,000; calls by dose curve; note: actives are rising curves; nearly all actives have a fitted effect of over 50% in size
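A cell-based growth assay was used: compounds that relieve NS1-induced slow growth of budding yeast raise OD600. Assay medium was yeast nitrogen base with ammonium sulphate and -URA supplement, pH 6.0, with 2% galactose.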
HCV inhibitor – qHTS Assay for Inhibitors of Hepatitis C Virus (HCV) | Huh7.5.1 HCVcc-Cre infection, luciferase reporter, 44 h | Potency, µM (top dose mostly 41.8 µM), hits mostly inhibitors | hit rate 3.4% among 340,000
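After 44 h co-culture of compound, cells and HCVcc-Cre (~0.5 moi), substrate is added for 15 min at room temperature and luciferase measured over 15 sec. Cells were seeded at 1,000/well and pre-cultured 4 h.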
Pf growth 48h – Primary qHTS for delayed death inhibitors of the malarial parasite plastid, 48 hour incubation. AID 504832, 2011. P. falciparum luciferase growth in erythrocytes, 48 h. hit rate 5.9% among 310,000. Potency, µM (highest dose often 28.7 µM), usual class: inhibitors
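Parasite viability was followed by luminescence of a genomically integrated firefly luciferase. Cultures held 0.1% parasitemia at 2% hematocrit (final), incubated under 5% CO2 at 37 C.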
VACV Venus inh – qHTS for Stage-Specific Inhibitors of Vaccinia Orthopoxvirus: Venus Reporter Primary qHTS; Vaccinia virus Venus reporter expression, fluorescence; Potency, µM (titrated, usually from 36.5 µM), hits mostly inhibitors; hit rate 0.46% among 330,000; calls by dose curve; tested in A549 cells; note: nearly all actives have a fitted effect of over 30% in size
Vaccinia mCherry – qHTS for Stage-Specific Inhibitors of Vaccinia Orthopoxvirus: mCherry Reporter Primary qHTS | hit rate 0.63% among 310,000 | AID 720579, 2013 | Vaccinia virus mCherry reporter infection, fluorescence | Potency, µM (titrated, usually from 36.5 µM), usual class: inhibitors; calls by dose curve; tested in A549 cells; note: nearly all actives have a fitted effect of over 35% in size
Numbers stand for hits; 0 = inactive; ? = inconclusive; - = no result shown; [ ] = remark or other dose. Compounds with a hit are over-represented: about 11% of the library has one in this group of screens. Unless noted, calls come from the whole dose curve; as a rule, active = well fitted inhibition curve with a large enough effect; inconclusive = small, poorly fitted or top-dose-only effect, or another doubt; inactive = no such curve, though single readings can be large or run the other way.

SMILES	Pf growth 96h	NS1 inh	HCV inhibitor	Pf growth 48h	VACV Venus inh	Vaccinia mCherry
N#Cc1c(SCC(=O)N2CCCCC2)nsc1SCC(=O)N1CCCCC1	0	0	0	15µM	0	0
Cc1ccc2c(c1)CCCN2C(=O)CSc1ccccc1	0	0	?	0	-	-
CCOn1c(=O)c[n+]([O-])c2ccccc21	0	-	0	0	0	0
COc1ccc(Cc2nnc(N/N=C(\C)c3ccccc3)[nH]c2=O)cc1OC	?	0	0	?	-	-
CCCN(CCC)C(=O)c1cc([N+](=O)[O-])cc2c1-c1ccc([N+](=O)[O-])cc1C2=C(C#N)C#N	11.7µM	0	?	11.7µM	-	-
Cc1cc(C)n(-c2nc(SCC(=O)O)c3c4c(sc3n2)CCCC4)n1	?	0	-	?	-	-
CCOc1ccccc1NC(=O)CN1C(=O)COc2ccc(Cl)cc21	?	0	0	-	0	0
CN(CCOc1ccc(-c2ccn(S(=O)(=O)c3cccc4ccccc34)n2)cc1)c1ccccn1	9.28µM	0	?	10.4µM	0	0
CCCC(=O)O[C@]1(C(=O)CCl)[C@@H](C)C[C@H]2[C@@H]3CCC4=CC(=O)C=C[C@]4(C)[C@@]3(F)C(=O)C[C@@]21C	1.3µM	?	0[8.37 µM]	1.7µM	0	0
CCN(CC)S(=O)(=O)c1cccc(NC(=O)c2cc3ccccc3o2)c1	?	0	10µM	?	0	0
C(C#CCN1CCOCC1)#CCN1CCOCC1	-	-	0	-	0	0
O=C(Cc1ccc(Cl)cc1Cl)Nc1ccc(OC(F)F)c(Cl)c1	0	0	?	0	0	0
O=C(Cn1cnc2c(nnn2-c2ccccc2)c1=O)NCCc1ccccc1	0	0	0	0	0	0
OCCN1C2CCC1CC(O)(c1ccc(F)cc1)C2 (stereo not drawn)	0	0	0	-	0	0
COc1ccc(Nc2nnc(-c3ccc(C)cc3)c3ccccc23)cc1C(=O)N1CCCCC1	1.17µM	0	?	6.57µM	?	0
COC(=O)CN1C(=O)C(O)(CC(=O)c2ccc(Cl)cc2)c2ccccc21 (stereo not drawn)	0	0	0	0	0	0
Cc1onc(-c2c(F)cccc2Cl)c1C(=O)c1ccc(F)cc1	0	0	0	0	0	0
Cn1cc(CCNC(=O)c2ccc3nc(Cc4ccccc4F)oc3c2)cn1	1.9µM	0	0	0	0	0
O=C(CSCc1cc(=O)n2nc(C3CC3)sc2n1)Nc1ccccc1Cl	3.3µM	0	0	?	0	0
CCC(=O)N1CCN(c2ccc(NC(=S)NC(=O)c3cccc([N+](=O)[O-])c3)cc2)CC1	7.4µM	0	0	0	0	-
CCOc1ccccc1Nc1ccnc2cc(Cl)ccc12	0	0	?	2.6µM	?	0
CN1CCC(NCCC(c2ccc(F)cc2)c2ccc(Cl)cc2)CC1 (stereo not drawn)	1.9µM	0	2µM	1.7µM	11µM	?
CC(C)(C)NC(=O)C(c1ccc(-c2ccccc2)cc1)N(C[C@H]1CC[C@@H]([C@@H]2CC[C@H](CO)O2)O1)C(=O)c1ccc(-c2ccccc2)cc1 (stereo partly drawn)	-	-	0	-	?	28µM
COc1cccc(NC(=O)Cn2cc(C#N)c3ccccc32)c1	0	0	0	15µM	0	0
O=C(Nc1ccc2snnc2c1)N1CCCCC1	0	0	0	0	0	0
SMILES	Pf growth 96h	NS1 inh	HCV inhibitor	Pf growth 48h	VACV Venus inh	Vaccinia mCherry
COc1ccccc1NS(=O)(=O)c1ccc2oc(SCc3ccc(F)cc3)nc2c1	?	0	35µM	0	0	0
O=C(COC(=O)c1ccc(O)cc1)Nc1ccc2c(c1)OCO2	-	-	0	-	0	0
COc1ccc(C2CC(c3ccc(Br)cc3)Nc3nc(N)nn32)cc1 (stereo not drawn)	0[5.75 µM]	0	0	0	-	-
Cc1ccccc1C(=O)N1N=C(c2ccc(NS(C)(=O)=O)cc2)CC1c1cccs1 (stereo not drawn)	1.7µM	0	0	?	0	0
O=C1C2C3C=CC(C3=C(c3ccccc3)c3ccccc3)C2C(=O)N1CCO (stereo not drawn)	-	0	0	?	-	-
Cc1ccc(OCCC(=O)N(CCC(C)C)c2c(N)n(Cc3ccccc3)c(=O)[nH]c2=O)cc1	?	-	0	10µM	0	0
Cc1ccccc1-n1nnnc1SC(C)C(=O)NC1CCCc2ccccc21 (stereo not drawn)	?	0	?	?	0	0
CCOC(=O)c1c(C)c2c(n1C)CCC/C2=N\O	12µM	0	0	0	0	-
COc1ccc(-n2nc3ccc(N)cc3n2)cc1	-	-	-	-	0	0
CCC1(c2ccccc2)C(=O)N(C)C(=O)N(C)C1=O	0	0	0	0	0	0
CCOC(=O)c1cnc2cc(-c3ccc(Br)cc3)nn2c1C	13.1µM	0	0	0	-	-
O=C(Nc1ccccc1)Nc1cc([N+](=O)[O-])ccc1F	?	0	0	0	0	0
CCN1C(=NCC2CC2)N[C@@H](c2cccc(C(F)(F)F)c2)C(C(=O)OC)=C1C	11.7µM	0	?	?	0	0
CC(C)c1ccc(/C=N/NC(=O)c2cccc(Cl)c2)cc1	?	0	7.1µM	0	?	?
COc1ccc(-n2c(=S)[nH]c3cc(C(=O)Nc4ccc(C)c(F)c4)ccc3c2=O)c(OC)c1	0	0	11µM	0	?	0
Cc1cc(C)c(OCC(=O)N2CCN(c3ncc(C(F)(F)F)cc3Cl)CC2)c(C)c1	0	0	-	0	0	0
CCSc1nc(C)cc(Oc2ccc(=O)n(C)n2)n1	0	0	0	0	-	-
COc1cccc(C(c2nnnn2Cc2ccco2)N2CCN(c3cccc(C)c3C)CC2)c1OC (stereo not drawn)	0	0	11.2µM	9.28µM	?	?
COc1ccc(-c2nn(-c3ccccc3C)cc2CNC(C)Cn2cncn2)cc1F (stereo not drawn)	?	0	0	?	0	0
CC(C)CN(CC(C)C)C(=O)c1cc(S(=O)(=O)N2CCCCC2)c[nH]1	?	0	0	?	-	-
CCN(CC)CC(O)c1ccc(C2CCCC2)cc1 (stereo not drawn)	13.1µM	0	?	10.4µM	0	0
COc1ccc(NC(=O)CN2CCC(NC(=O)C3CCCCC3)CC2)c([N+](=O)[O-])c1	?	0	0	0	-	-
CCOC(=O)c1cc2c(=O)n(C)c3ccccc3c2s1	-	0	-	-	-	-
COc1ccc(CNC(=O)COC(=O)CCOc2ccccc2)cc1	0	0	0	0	0	0
Cc1ccc(C(=O)O)cc1[N+](=O)[O-]	0	-	0	0	0	0
COc1cc(CN/C(C)=C(\C#N)C(N)=O)cc(OC)c1OC	2.08µM	0	0	0	0	0
COc1ccc(NC(=O)c2cc(C)no2)cc1Cl	3.7µM	0	0	4.1µM	0	0

Bioassay records: PubChem BioAssay, National Center for Advancing Translational Sciences (NCATS)
